SARS PLP yeast: inhibitors of SARS-CoV papain-like protease in yeast. S. cerevisiae expressing SARS-CoV PLpro, growth rescue. Potency, µM (series often up to 32.9 µM), hits mostly activators. 330,000 compounds, 0.19% hits. AID 485353; calls by dose curve; also: nearly all actives have a fitted effect of over 55% in size
HCV inhibitor: blocks hepatitis C virus; Huh7.5.1 HCVcc-Cre infection, luciferase reporter, 44 h; Potency, µM (top dose mostly 41.8 µM), usual class: inhibitors; 340,000 compounds, 3.4% hits; AID 651820; active = well fitted inhibition curve with a large enough effect; inconclusive = small, poorly fitted or top-dose-only effect, or another doubt; inactive = no such curve, though single readings can be large or run the other way
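HCVcc-Cre virus at an moi near 0.5 was added right after compound to cells cultured 4 h from seeding (1,000 cells/well). Luciferase activity was determined 44 h later, 15 min after substrate addition at RT.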
Marburg entry inh: blocks Marburg virus binding to or entry into cells | AID 540276 | Potency, µM (doses to about 37.8 µM), most hits filed as inhibitors | Marburg virus pseudotyped entry inhibition, cell reporter | 300,000 compounds, 1.8% hits; calls by dose curve; tested in HEK293 cells
LASV entry inh: inhibitors of Lassa virus binding or cell entry; Lassa virus pseudotype entry inhibition, cell reporter; Potency, µM (doses to about 37.9 µM), hits mostly inhibitors; 300,000 compounds, 1.2% hits; calls by dose curve; tested in HEK293 cells; also: nearly all actives have a fitted effect of over 50% in size
FMDV antiviral: blocks foot and mouth disease virus; FMDV antiviral cell-based qHTS; Potency, µM (top dose mostly 57.9 µM), most hits filed as inhibitors; 410,000 compounds, 1.2% hits; AID 1159524; calls by dose curve; tested in HEK293T cells; also: read-out not given here; nearly all actives have a fitted effect of over 45% in size
HCMV inh: inhibitors of human cytomegalovirus; HFF cells, HCMV-luciferase reporter, 72 h; stronger effect = lower value; activity change, negative = inhibition, % at 57.5 µM; 410,000 compounds, 4.5% hits; AID 1259415; in the data active = activity change below about -60%; inconclusive = no clear call, values can overlap the other calls; inactive = above about -39%
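HFF cells seeded 16 h at 37C, treated with compounds, infected with luciferase-reporter HCMV at MOI 1 PFU/cell; luciferase read at 72 h post infection, normalized to buffer-only and Salinomycin controls.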
A number is an active result; ! = repeats disagree. This is a sample that favours compounds with a hit; in the whole collection about 8% have one here.

CC(=O)NCCNc1nc(NC(C)C)nc2cc(-c3ccccc3)sc12 was read as FMDV antiviral inactive and HCMV inh inactive.
O=C(/C=C/c1ccc(N2CCCCC2)c([N+](=O)[O-])c1)c1ccc(O)cc1 was read as SARS PLP yeast inactive, HCV inhibitor inconclusive, Marburg entry inh inconclusive, LASV entry inh inactive, FMDV antiviral inactive and HCMV inh inactive.
Screening N#Cc1ccc(OCC(O)CN2CCN(CC(O)COc3ccc(C#N)cc3)CC2)cc1 (stereo unspecified) returned SARS PLP yeast inactive, HCV inhibitor inactive, Marburg entry inh inconclusive, LASV entry inh inactive, FMDV antiviral inconclusive and HCMV inh inactive.
Screening O=C(Cn1nnc(-c2ccc(F)cc2)n1)Nc1cccc(S(=O)(=O)N2CCCC2)c1 returned SARS PLP yeast inactive, HCV inhibitor 22.4µM, FMDV antiviral inactive and HCMV inh -60.1.
CCCCCCCCCCCCCCCC[n+]1cccc(C(=O)N(CC)CC)c1 was read as SARS PLP yeast inactive, HCV inhibitor inactive, Marburg entry inh 7.1µM, LASV entry inh 11µM, FMDV antiviral inactive and HCMV inh inactive.
Screening CCC(c1nnnn1Cc1ccccc1)N1CCC(n2c(=O)[nH]c3ccccc32)CC1 (stereo unspecified) returned FMDV antiviral inconclusive and HCMV inh -60.6.
CCC(=O)Nc1cccc(C(=O)/C=C/c2ccc(F)cc2)c1 was read as SARS PLP yeast inactive, HCV inhibitor 10µM, Marburg entry inh 14.6µM, LASV entry inh inconclusive, FMDV antiviral inactive and HCMV inh -99.1.
Screening CCN(C(=O)CC(C)C)c1nnc(Cn2nnc3ccccc32)s1 returned SARS PLP yeast inactive, HCV inhibitor 13µM, Marburg entry inh inactive, LASV entry inh inconclusive, FMDV antiviral inconclusive and HCMV inh inactive.
`Cc1ccc(Cl)cc1NC(=O)N1CCC(CN2CCCCCC2)CC1` gave LASV entry inh inactive, FMDV antiviral inactive and HCMV inh inactive.
`O=[N+]([O-])c1cc(CN2CCC(O)CC2)ccc1Cl` gave SARS PLP yeast inactive, HCV inhibitor inactive, Marburg entry inh inactive, LASV entry inh inactive, FMDV antiviral inactive and HCMV inh inactive.
`Cc1oc(-c2ccccc2NC(=O)c2ccccn2)nc1CNC(=O)c1cccc(C#CC(C)(C)O)c1` gave FMDV antiviral inactive.
For O=[N+]([O-])c1ccccc1SN(Cc1ccccc1)c1ccccn1 the results were SARS PLP yeast inactive, HCV inhibitor inactive, Marburg entry inh inactive, LASV entry inh inactive, FMDV antiviral inactive and HCMV inh inactive.
`C=CCOc1ccc(CNc2nccs2)cc1OC` gave SARS PLP yeast inactive, HCV inhibitor 10µM, Marburg entry inh inactive, LASV entry inh inactive, FMDV antiviral inactive and HCMV inh inactive.
`COC(=O)[C@]12CCCCC=C1N(Cc1ccccc1)C(=O)[C@H](CC(=O)NCc1cccs1)C2` gave FMDV antiviral inactive and HCMV inh -66.
For O=C(CSc1nc2ccccc2s1)N1CCCCC1 the results were SARS PLP yeast inactive, HCV inhibitor inactive, Marburg entry inh inactive, LASV entry inh inactive and HCMV inh inactive.
COc1cccc(C(C)(O)c2nc(-c3ccc(OC)c(OC)c3)cs2)c1 (stereo unspecified) was read as FMDV antiviral inconclusive and HCMV inh inactive.
Screening Cc1cccc(-c2nnc(SCCC(=O)O)o2)c1 returned Marburg entry inh inconclusive, LASV entry inh 1.26µM, FMDV antiviral inconclusive and HCMV inh -87.8.
For CCCCCC1C(=O)O[C@H](C)[C@@H](NC(=O)c2cccc(NC=O)c2O)C(=O)OC(C)C1OC(=O)CC(C)C (stereo partly specified) the results were FMDV antiviral 40µM.
For Cc1ccc(-c2nnn(CC(=O)Nc3ccc(S(=O)(=O)N4CCC(C)CC4)cc3)n2)cc1 the results were SARS PLP yeast inactive, HCV inhibitor inconclusive, Marburg entry inh inconclusive, LASV entry inh inactive, FMDV antiviral inactive and HCMV inh -75.0.
`CCOc1cccc(N2C(=O)/C(=C/c3ccco3)C(=O)NC2=S)c1` gave SARS PLP yeast inactive, HCV inhibitor inactive, FMDV antiviral inactive and HCMV inh inactive.
`CCOC(=O)c1ccc(NC(=O)CC2Sc3ccc(C(F)(F)F)cc3NC2=O)cc1` (stereo unspecified) gave Marburg entry inh inactive, LASV entry inh inactive, FMDV antiviral inactive and HCMV inh -65.
`COc1ccc(-c2noc(-c3ccccc3C(=O)Nc3cccc(OC)c3)n2)cc1` gave SARS PLP yeast inactive, HCV inhibitor inconclusive, Marburg entry inh inconclusive, LASV entry inh inactive, FMDV antiviral inactive and HCMV inh inactive.
`COc1ccc(-c2nnc(N3CCCCC3)c3ccccc23)cc1` gave SARS PLP yeast inactive, HCV inhibitor inactive, Marburg entry inh inactive, LASV entry inh inactive and FMDV antiviral inconclusive.
For Cc1ccc(NC(=O)C2CC(=O)Nc3nncn32)cc1 (stereo unspecified) the results were SARS PLP yeast inactive, HCV inhibitor inactive, FMDV antiviral inactive and HCMV inh inactive.
Screening CC(c1nnnn1C(C)(C)C)N(Cc1cccnc1)Cc1ccccc1Cl (stereo unspecified) returned SARS PLP yeast inactive, HCV inhibitor inconclusive, Marburg entry inh inconclusive, LASV entry inh inactive, FMDV antiviral inconclusive and HCMV inh inactive.
For O=C(NCC1CCC2(CCN(Cc3c[nH]c4ccccc34)CC2)O1)C1CCOCC1 (stereo unspecified) the results were FMDV antiviral inactive.
Cc1ccc(OCC(=O)Nc2ccc3c(c2)OCCO3)cc1C was read as SARS PLP yeast inactive, HCV inhibitor inactive, Marburg entry inh inconclusive, LASV entry inh inconclusive, FMDV antiviral inactive and HCMV inh -63.
`CSCC[C@H](NC(=O)Nc1ccc(OC(F)(F)F)cc1)C(=O)O` gave SARS PLP yeast inactive, HCV inhibitor inactive, Marburg entry inh inactive, LASV entry inh inactive, FMDV antiviral inactive and HCMV inh inactive.
`CCOC(=O)c1c(NC(=O)c2cccs2)sc(C)c1CC` gave SARS PLP yeast inactive, HCV inhibitor 8.91µM, Marburg entry inh inconclusive, LASV entry inh inactive, FMDV antiviral inactive and HCMV inh inactive.
Cc1cc(C(=O)N/N=C/c2cccc3ccccc23)c(C)o1 was read as SARS PLP yeast inactive, HCV inhibitor inactive, Marburg entry inh 7.94µM, LASV entry inh inactive, FMDV antiviral inactive and HCMV inh inactive.
`CSc1nccc(-c2cc(Cl)c3c(c2)CC(CNC(=O)c2ccc(C)nc2)O3)n1` (stereo unspecified) gave FMDV antiviral inactive.
`CCOc1ccc(-n2ccnc(SCC(=O)NCc3cccc(OC)c3)c2=O)cc1` gave SARS PLP yeast inactive, HCV inhibitor inconclusive, Marburg entry inh inactive, LASV entry inh inactive, FMDV antiviral inactive and HCMV inh inactive.
For COc1ccccc1CNc1cccc(C)n1 the results were FMDV antiviral inactive and HCMV inh inactive.
Cc1cc(C(=O)CSc2nc3ccccc3[nH]2)c(C)n1CC1CCCO1 (stereo unspecified) was read as SARS PLP yeast inactive, HCV inhibitor 1.4µM, Marburg entry inh inconclusive, LASV entry inh 7.9µM, FMDV antiviral 11µM and HCMV inh -99.
